High-throughput results (PubChem BioAssay)
KKLEB tox = counter-screen for CF NF-kB inhibitors: cytotoxicity; AID 602141; activity change (cytotoxicity), % at 5 µM; KKLEB CF airway cells viability, ATPlite luminescence, overnight; hits give low values; cells stimulated with P. aeruginosa culture filtrate; 360,000 tested, 0.36% active;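 active means corrected activity change at or below -50% at 5 µM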
ABHD5 PLIN5 PPI = inhibitors of human ABHD5-perilipin-5 interaction; Split G. princeps luciferase complementation, luminescence, 4 h; 360,000 tested, 0.78% active; inhibition, % at 4 µM; AID 602281;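 active means inhibition above the mean inhibition across every tested compound plus 3 SD, cut at about 22% in these data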
Target sequence (Q00G26 whole entry, looked up): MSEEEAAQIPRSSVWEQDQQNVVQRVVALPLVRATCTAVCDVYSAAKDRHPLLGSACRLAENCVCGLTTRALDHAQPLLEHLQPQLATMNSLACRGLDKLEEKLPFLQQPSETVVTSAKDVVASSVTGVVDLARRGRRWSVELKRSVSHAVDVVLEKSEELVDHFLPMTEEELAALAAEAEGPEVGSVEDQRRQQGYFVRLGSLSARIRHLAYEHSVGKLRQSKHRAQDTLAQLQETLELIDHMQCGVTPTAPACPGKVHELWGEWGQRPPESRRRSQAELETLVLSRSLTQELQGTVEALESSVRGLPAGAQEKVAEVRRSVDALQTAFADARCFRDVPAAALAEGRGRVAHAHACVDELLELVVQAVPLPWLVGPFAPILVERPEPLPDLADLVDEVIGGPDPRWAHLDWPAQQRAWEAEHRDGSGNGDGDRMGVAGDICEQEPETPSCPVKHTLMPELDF
Target sequence (Q8WTS1 whole entry, looked up): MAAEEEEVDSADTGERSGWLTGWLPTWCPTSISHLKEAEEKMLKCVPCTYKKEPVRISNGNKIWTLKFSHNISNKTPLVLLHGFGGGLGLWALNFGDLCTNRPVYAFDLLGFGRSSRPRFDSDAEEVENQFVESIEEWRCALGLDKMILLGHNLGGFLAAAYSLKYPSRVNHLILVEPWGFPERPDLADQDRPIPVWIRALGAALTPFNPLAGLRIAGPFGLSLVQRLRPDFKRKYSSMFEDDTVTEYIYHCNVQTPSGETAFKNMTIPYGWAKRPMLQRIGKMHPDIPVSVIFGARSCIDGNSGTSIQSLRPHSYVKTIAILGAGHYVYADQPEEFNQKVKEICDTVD
HIF-2a block = HIF-2a inhibition | 786-0 RCC cells HIF-2a reporter, luciferase luminescence, overnight | inhibition, % at 18.8 µM | 360,000 tested, 0.72% active | AID 624352;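 active means inhibition of the luminescence signal of 40% or more relative to plate controls, in a single-dose primary screen at 18.75 µM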
Peg3 prom inh-1 = inhibitors of Peg3 promoter. HeLa PEG-Prom luciferase reporter, luminescence, overnight. 360,000 tested, 1.7% active. AID 588405. inhibition, % at 20 µM;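 active means inhibition of at least 50% at 20 µM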
CF NFkB block = cystic fibrosis NF-kB activation inhibition; KKLEB NF-kB-GFP reporter, PAF-induced, GFP fluorescence overnight; 360,000 tested, 0.86% active; AID 588850; inhibition, % at 5 µM;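 active means at least 50% inhibition at 5 µM, scaled per plate between neutral and stimulator controls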;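 further: PAF is a Pseudomonas aeruginosa culture filtrate used as stimulus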
TRPM1 prom inh = inhibitors of MITF-driven TRPM1 promoter in melanoma cells; SK-MEL-5 TRPM1 promoter luciferase, 24 h; AID 488899; 330,000 tested, 0.83% active; inhibition, % at 12.5 µM;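 active means mean inhibition across replicates of 60% or more, whatever share of single replicates reaches that level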
Peg3 prom inh-2 = Peg3 promoter inhibition confirmation; HeLa PEG-Prom luciferase reporter, luminescence, overnight; shares compounds with Peg3 prom inh-1; 1,300 tested, 84% active; inhibition, % at 20 µM;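 active means at 20 µM dose, 40% or more inhibition averaged across four replicates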
Hits are given with their value; ! = repeats disagree. A selection: hits, their analogues and other compounds. The true share with any hit is near 3.1%.

For O=C(N/N=C/c1ccc(Cl)c([N+](=O)[O-])c1)c1cc(-c2ccc3c4c(cccc24)CC3)n[nH]1 the results were KKLEB tox inactive, ABHD5 PLIN5 PPI inactive, HIF-2a block inactive, Peg3 prom inh-1 111.5, CF NFkB block inactive, TRPM1 prom inh inactive and Peg3 prom inh-2 55.4.
For CCCc1ccc(C(=O)O/N=C(\N)c2ccccn2)cc1 the results were KKLEB tox inactive, ABHD5 PLIN5 PPI inactive, HIF-2a block 63, Peg3 prom inh-1 108, CF NFkB block inactive, TRPM1 prom inh 73 and Peg3 prom inh-2 97.
O=C(NNC(=O)c1cccnc1SCc1cccc([N+](=O)[O-])c1)c1ccccn1 was read as KKLEB tox inactive, ABHD5 PLIN5 PPI inactive, HIF-2a block inactive, Peg3 prom inh-1 55, CF NFkB block inactive, TRPM1 prom inh inactive and Peg3 prom inh-2 70.
Screening O=C(NN=Cc1c(F)c(F)c(F)c(F)c1F)c1ccc(NS(=O)(=O)c2cccs2)cc1 returned KKLEB tox inactive, ABHD5 PLIN5 PPI inactive, HIF-2a block inactive, Peg3 prom inh-1 57, CF NFkB block inactive, TRPM1 prom inh inactive and Peg3 prom inh-2 inactive.
`CN(C)S(=O)(=O)c1ccc(C(=O)NC(=O)CSc2nncs2)cc1` gave KKLEB tox inactive, ABHD5 PLIN5 PPI inactive, HIF-2a block inactive, Peg3 prom inh-1 inactive and CF NFkB block inactive.
Screening Cc1c(C)c2ccc(OCC(=O)Nc3ccccn3)c(C)c2oc1=O returned KKLEB tox -90, ABHD5 PLIN5 PPI inactive, HIF-2a block 78, Peg3 prom inh-1 93, CF NFkB block inactive, TRPM1 prom inh 87 and Peg3 prom inh-2 84.
CN(Cc1ccccc1)C(=S)NC(=O)c1cccs1 was read as KKLEB tox inactive, ABHD5 PLIN5 PPI inactive, HIF-2a block inactive, Peg3 prom inh-1 inactive, CF NFkB block inactive and TRPM1 prom inh inactive.
`NC(C(=O)O)C1ON=C(Cl)C1O` (centres undefined) gave KKLEB tox inactive, ABHD5 PLIN5 PPI inactive, HIF-2a block inactive, Peg3 prom inh-1 59, CF NFkB block inactive, TRPM1 prom inh inactive and Peg3 prom inh-2 62.
O=C(COc1ccc(Cl)cc1Cl)Nc1ccccn1 was read as KKLEB tox -92, ABHD5 PLIN5 PPI inactive, HIF-2a block 81, Peg3 prom inh-1 92, CF NFkB block inactive, TRPM1 prom inh 80 and Peg3 prom inh-2 87.
`CCCCn1nc(C(=O)Nc2ccccc2N2CCCC2)c2ccccc2c1=O` gave KKLEB tox inactive, ABHD5 PLIN5 PPI inactive, HIF-2a block inactive, Peg3 prom inh-1 inactive, CF NFkB block inactive and TRPM1 prom inh inactive.
For O=C(CCN1C(=O)/C(=C/c2ccc(F)cc2)SC1=S)N[C@@H](CO)Cc1ccccc1 the results were KKLEB tox inactive, ABHD5 PLIN5 PPI inactive, HIF-2a block inactive, Peg3 prom inh-1 79, CF NFkB block inactive, TRPM1 prom inh inactive and Peg3 prom inh-2 72.
CCN(CCN(C)C)C(=O)C1CCN(S(=O)(=O)c2c(C)noc2/C=C/c2ccccc2F)CC1 was read as KKLEB tox inactive, ABHD5 PLIN5 PPI inactive, HIF-2a block inactive, Peg3 prom inh-1 90, CF NFkB block inactive, TRPM1 prom inh inactive and Peg3 prom inh-2 51.
For CCN1CCN(Cc2ccc(NC(=O)c3cc(NC(=O)c4ccno4)cc(OC)c3)cc2C(F)(F)F)CC1 the results were KKLEB tox inactive, ABHD5 PLIN5 PPI inactive, HIF-2a block inactive, Peg3 prom inh-1 62!, CF NFkB block inactive, TRPM1 prom inh inactive and Peg3 prom inh-2 48.
For N=c1n(CCN2CCCC2)c2ccccc2n1CC(O)c1ccc(Cl)c(Cl)c1 (centres undefined) the results were KKLEB tox inactive, ABHD5 PLIN5 PPI inactive, HIF-2a block inactive, Peg3 prom inh-1 115, CF NFkB block inactive, TRPM1 prom inh 99 and Peg3 prom inh-2 98.
Screening N/C(=N\OC(=O)c1ccccc1)C(C(=O)NOC(=O)c1ccccc1)C1CCCCC1 (centres undefined) returned KKLEB tox inactive, ABHD5 PLIN5 PPI inactive, HIF-2a block inactive, Peg3 prom inh-1 86.3, CF NFkB block inactive, TRPM1 prom inh inactive and Peg3 prom inh-2 96.7.
O=C(CSc1nnc(-c2ccc(O)cc2)n1Cc1ccco1)c1ccccc1 was read as KKLEB tox inactive, ABHD5 PLIN5 PPI inactive, HIF-2a block inactive, Peg3 prom inh-1 inactive, CF NFkB block inactive and TRPM1 prom inh inactive.
Screening COc1ccccc1CNS(=O)(=O)c1cc(-c2cc(C)no2)ccc1C(C)C returned KKLEB tox inactive, ABHD5 PLIN5 PPI inactive, HIF-2a block inactive, Peg3 prom inh-1 inactive, CF NFkB block inactive and TRPM1 prom inh inactive.
Cc1c(C)n(CC(O)CSc2ccccc2)c2ccccc12 (centres undefined) was read as ABHD5 PLIN5 PPI inactive and HIF-2a block inactive.
Screening COc1ccc(S(=O)(=O)Cc2ccc(C(=O)NCc3ccccc3)o2)cc1 returned KKLEB tox inactive, ABHD5 PLIN5 PPI inactive, HIF-2a block inactive, Peg3 prom inh-1 inactive, CF NFkB block inactive and TRPM1 prom inh inactive.
Screening Cc1ccc(CS(=O)(=O)c2ccc(C(=O)N3CCN(c4ccccn4)CC3)cc2[N+](=O)[O-])cc1 returned KKLEB tox inactive, ABHD5 PLIN5 PPI inactive, HIF-2a block inactive, Peg3 prom inh-1 inactive, CF NFkB block inactive and TRPM1 prom inh inactive.
COc1ccc(CNC(=O)c2ccc(-c3ccccc3)cc2)cc1 was read as KKLEB tox inactive, ABHD5 PLIN5 PPI inactive, HIF-2a block inactive, Peg3 prom inh-1 inactive, CF NFkB block inactive and TRPM1 prom inh inactive.
For COC(=O)C1=C(CN2CCCc3ccccc32)NC(=O)NC1c1ccc(F)cc1 (centres undefined) the results were KKLEB tox inactive, ABHD5 PLIN5 PPI inactive, HIF-2a block 63, Peg3 prom inh-1 81, CF NFkB block inactive, TRPM1 prom inh 87 and Peg3 prom inh-2 67.
Screening O=c1c2ccccc2c(/C=N/NS(=O)(=O)c2ccccc2)c(O)n1-c1ccccn1 returned KKLEB tox inactive, ABHD5 PLIN5 PPI inactive, HIF-2a block inactive, Peg3 prom inh-1 inactive, CF NFkB block inactive and TRPM1 prom inh inactive.
`NC(N)=N/N=C/c1ccc(OCc2ccccc2)c(OCc2ccccc2)c1` gave KKLEB tox -53, ABHD5 PLIN5 PPI inactive, HIF-2a block inactive, Peg3 prom inh-1 103, CF NFkB block inactive, TRPM1 prom inh 82 and Peg3 prom inh-2 99.
For C/C(=N\NC(=O)c1cc(C2CC2)nc2ccccc12)c1ccc(O)cc1O the results were KKLEB tox inactive, ABHD5 PLIN5 PPI inactive, HIF-2a block inactive, Peg3 prom inh-1 55.7, CF NFkB block inactive, TRPM1 prom inh inactive and Peg3 prom inh-2 65.0.
Screening CN(C(=O)COC(=O)/C=C/c1cccc([N+](=O)[O-])c1)C1CCS(=O)(=O)C1 (centres undefined) returned KKLEB tox inactive, ABHD5 PLIN5 PPI inactive, HIF-2a block inactive, Peg3 prom inh-1 51, CF NFkB block inactive, TRPM1 prom inh inactive and Peg3 prom inh-2 62.
COc1ccccc1Cc1c(-c2ccc(C)cc2)nc2c(C)cc(Br)cn12 was read as KKLEB tox inactive, ABHD5 PLIN5 PPI inactive, HIF-2a block inactive, Peg3 prom inh-1 inactive and CF NFkB block inactive.
